Test results published in the supplement of paper PMC11732987, “Enantioselective OTUD7B fragment discovery through chemoproteomics screening and high-throughput optimisation” (Communications Chemistry, 2025).

Legend:
Assay in all cases: log2 ratio of Biotin-Ahx-Ub-VS probe labelling (fragment/DMSO); higher = less target engagement (more negative = stronger competition), active = hit call of the paper (q ≤ 0.05, log2 ratio ≤ -1)
Conditions in all cases: compound concentration: 200 uM; treatment time: 3 h
USP42 = target: T1, USP42 (UniProt Q9H9J4)
T1 sequence (whole entry): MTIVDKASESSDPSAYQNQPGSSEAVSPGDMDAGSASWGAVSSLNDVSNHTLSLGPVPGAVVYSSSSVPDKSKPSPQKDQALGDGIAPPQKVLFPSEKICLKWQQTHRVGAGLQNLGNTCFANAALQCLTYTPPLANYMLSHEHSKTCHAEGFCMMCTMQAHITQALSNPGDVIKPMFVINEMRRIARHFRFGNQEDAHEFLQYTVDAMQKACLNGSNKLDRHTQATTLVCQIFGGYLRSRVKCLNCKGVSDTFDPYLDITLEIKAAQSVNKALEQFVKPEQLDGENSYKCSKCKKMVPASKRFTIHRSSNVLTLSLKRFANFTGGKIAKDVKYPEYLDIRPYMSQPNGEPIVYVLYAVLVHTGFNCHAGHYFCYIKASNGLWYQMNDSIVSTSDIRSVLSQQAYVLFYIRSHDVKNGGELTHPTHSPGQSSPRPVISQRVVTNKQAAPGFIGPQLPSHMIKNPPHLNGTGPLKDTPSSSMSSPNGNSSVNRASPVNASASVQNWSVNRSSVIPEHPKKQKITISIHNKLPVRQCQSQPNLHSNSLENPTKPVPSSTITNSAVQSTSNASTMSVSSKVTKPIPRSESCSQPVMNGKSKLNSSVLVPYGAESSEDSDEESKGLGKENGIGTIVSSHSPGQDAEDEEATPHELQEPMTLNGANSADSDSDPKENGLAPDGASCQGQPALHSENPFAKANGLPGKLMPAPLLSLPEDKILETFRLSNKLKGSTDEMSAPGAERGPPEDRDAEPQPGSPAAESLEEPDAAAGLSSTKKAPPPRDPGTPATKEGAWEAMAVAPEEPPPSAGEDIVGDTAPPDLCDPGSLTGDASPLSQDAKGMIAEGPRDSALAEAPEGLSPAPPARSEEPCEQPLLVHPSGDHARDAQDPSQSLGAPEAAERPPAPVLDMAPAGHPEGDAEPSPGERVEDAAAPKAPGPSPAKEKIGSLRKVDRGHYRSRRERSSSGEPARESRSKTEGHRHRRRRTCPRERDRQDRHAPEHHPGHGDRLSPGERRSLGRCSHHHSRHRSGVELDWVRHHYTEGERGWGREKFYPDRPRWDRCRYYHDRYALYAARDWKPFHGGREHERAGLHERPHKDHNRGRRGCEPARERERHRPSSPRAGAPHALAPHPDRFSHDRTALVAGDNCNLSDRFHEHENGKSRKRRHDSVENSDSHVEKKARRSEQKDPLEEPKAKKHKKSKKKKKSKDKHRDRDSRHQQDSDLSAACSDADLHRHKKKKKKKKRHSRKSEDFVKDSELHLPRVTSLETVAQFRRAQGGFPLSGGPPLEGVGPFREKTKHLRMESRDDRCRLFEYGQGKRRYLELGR
How it was run: (§1)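 Using Biotin-Ahx-Ub-VS at 0.5 µM final for 1 h, DUBs were labelled in HEK293T lysate (495 µg per sample) that had first been treated in triplicate with fragment at 200 µM or vehicle for 3 h. NeutrAvidin enrichment, LysC and trypsin digestion and diaPASEF LC-MS/MS followed. Spectronaut label-free quantities were global-median-normalised. Values are average log2 fragment/vehicle ratios by unpaired t-test, using proteins with ≥2 unique peptides.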

USP46 = USP46 (UniProt P62068)
USP46, sequence (P62068 whole entry): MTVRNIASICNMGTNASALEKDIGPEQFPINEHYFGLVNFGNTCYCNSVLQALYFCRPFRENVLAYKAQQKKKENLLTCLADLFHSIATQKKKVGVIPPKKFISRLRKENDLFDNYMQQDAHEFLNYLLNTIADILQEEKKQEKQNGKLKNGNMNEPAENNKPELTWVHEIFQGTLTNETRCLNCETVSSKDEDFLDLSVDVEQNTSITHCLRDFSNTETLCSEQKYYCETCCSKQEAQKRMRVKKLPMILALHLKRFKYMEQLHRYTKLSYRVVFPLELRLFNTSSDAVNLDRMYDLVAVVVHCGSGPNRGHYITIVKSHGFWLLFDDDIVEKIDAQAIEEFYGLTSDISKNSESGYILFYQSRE
How it was run: as §1

USP47 = target: T2, USP47 (UniProt Q96K76)
T2 sequence (whole entry): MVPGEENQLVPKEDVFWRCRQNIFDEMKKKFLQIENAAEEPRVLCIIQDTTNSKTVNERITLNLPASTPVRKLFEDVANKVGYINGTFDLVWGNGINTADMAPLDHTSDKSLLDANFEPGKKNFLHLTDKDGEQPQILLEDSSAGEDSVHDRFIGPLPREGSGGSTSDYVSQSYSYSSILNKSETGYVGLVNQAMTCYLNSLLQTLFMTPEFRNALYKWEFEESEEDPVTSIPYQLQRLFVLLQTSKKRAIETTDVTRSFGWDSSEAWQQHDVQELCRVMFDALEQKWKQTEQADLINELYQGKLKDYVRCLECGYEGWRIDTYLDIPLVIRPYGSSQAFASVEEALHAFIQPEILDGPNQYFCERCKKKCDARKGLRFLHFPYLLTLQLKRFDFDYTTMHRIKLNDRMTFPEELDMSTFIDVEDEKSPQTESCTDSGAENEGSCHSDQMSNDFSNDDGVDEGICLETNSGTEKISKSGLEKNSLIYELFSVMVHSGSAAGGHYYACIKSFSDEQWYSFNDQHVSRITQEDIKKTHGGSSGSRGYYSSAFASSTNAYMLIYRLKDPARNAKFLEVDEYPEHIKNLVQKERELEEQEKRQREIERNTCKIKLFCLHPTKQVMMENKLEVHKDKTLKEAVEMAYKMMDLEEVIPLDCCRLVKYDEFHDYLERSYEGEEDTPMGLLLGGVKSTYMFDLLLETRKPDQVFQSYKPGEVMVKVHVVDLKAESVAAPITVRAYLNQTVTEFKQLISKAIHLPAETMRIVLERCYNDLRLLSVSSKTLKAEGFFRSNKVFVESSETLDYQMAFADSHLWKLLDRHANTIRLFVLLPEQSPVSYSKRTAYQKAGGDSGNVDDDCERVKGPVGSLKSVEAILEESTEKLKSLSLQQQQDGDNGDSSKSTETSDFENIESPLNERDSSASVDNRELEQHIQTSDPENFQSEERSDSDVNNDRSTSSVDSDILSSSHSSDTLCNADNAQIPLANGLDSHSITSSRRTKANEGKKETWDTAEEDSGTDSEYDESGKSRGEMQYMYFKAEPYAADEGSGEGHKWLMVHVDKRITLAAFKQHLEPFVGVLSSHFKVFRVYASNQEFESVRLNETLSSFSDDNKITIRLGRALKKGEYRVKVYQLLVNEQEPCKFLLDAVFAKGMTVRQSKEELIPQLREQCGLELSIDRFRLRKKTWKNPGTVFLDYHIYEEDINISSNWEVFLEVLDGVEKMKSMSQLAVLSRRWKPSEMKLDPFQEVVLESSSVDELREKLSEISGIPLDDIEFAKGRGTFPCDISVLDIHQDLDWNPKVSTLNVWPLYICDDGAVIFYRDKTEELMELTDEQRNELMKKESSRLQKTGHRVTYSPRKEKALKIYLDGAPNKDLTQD
How it was run: as §1

USP48 = target: T3, USP48 (UniProt Q86UV5)
T3 sequence (whole entry): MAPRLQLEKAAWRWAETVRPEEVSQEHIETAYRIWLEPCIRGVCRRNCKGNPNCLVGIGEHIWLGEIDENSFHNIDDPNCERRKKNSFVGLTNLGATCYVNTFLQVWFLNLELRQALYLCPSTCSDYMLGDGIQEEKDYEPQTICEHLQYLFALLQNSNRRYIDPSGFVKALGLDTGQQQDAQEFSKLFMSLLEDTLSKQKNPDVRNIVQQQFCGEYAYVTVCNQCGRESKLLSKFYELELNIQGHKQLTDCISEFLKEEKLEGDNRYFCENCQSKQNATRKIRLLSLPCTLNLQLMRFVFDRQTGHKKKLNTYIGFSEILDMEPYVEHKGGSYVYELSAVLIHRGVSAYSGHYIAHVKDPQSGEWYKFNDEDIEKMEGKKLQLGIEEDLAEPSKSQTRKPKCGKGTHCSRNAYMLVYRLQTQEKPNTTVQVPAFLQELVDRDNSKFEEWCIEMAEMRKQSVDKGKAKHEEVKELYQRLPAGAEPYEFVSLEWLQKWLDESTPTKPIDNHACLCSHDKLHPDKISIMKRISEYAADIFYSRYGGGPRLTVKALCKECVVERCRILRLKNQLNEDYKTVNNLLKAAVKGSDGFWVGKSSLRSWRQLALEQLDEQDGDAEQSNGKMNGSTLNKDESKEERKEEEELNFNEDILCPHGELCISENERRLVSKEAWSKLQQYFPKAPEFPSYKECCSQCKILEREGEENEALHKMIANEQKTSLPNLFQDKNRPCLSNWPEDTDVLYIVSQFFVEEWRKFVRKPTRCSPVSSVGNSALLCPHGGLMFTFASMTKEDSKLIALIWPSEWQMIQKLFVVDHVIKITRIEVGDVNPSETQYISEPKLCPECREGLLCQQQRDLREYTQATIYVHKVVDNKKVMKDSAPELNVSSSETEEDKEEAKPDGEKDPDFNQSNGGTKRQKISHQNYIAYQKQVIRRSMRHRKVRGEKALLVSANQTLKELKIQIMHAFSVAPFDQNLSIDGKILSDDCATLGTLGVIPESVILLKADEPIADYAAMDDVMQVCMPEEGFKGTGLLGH
How it was run: as §1

USP5 = target: T4, USP5 (UniProt P45974)
T4 sequence (whole entry): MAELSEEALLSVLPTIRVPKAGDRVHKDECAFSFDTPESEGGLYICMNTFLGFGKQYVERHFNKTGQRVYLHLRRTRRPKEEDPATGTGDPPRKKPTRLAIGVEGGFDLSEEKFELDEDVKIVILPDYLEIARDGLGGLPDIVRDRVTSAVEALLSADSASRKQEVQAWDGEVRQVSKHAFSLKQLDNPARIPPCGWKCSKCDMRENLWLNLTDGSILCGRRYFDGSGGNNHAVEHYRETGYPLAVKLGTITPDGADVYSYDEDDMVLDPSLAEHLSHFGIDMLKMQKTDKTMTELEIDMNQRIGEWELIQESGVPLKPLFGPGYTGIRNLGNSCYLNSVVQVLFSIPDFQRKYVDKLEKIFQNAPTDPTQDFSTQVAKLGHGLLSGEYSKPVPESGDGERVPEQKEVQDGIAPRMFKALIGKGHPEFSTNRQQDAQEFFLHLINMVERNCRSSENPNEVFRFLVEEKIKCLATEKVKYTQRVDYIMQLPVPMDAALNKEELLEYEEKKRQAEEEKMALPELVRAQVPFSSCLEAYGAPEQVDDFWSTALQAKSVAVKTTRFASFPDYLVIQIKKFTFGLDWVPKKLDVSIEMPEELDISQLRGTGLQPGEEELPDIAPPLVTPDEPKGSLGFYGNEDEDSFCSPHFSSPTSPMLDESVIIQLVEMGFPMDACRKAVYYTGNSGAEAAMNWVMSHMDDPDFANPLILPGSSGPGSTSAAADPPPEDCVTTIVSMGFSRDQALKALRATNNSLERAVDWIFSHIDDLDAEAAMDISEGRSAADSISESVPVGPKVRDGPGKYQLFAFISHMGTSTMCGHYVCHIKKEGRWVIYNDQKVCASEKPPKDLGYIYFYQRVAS
How it was run: as §1

USP54 = USP54 (UniProt Q70EL1)
USP54, sequence (Q70EL1 whole entry): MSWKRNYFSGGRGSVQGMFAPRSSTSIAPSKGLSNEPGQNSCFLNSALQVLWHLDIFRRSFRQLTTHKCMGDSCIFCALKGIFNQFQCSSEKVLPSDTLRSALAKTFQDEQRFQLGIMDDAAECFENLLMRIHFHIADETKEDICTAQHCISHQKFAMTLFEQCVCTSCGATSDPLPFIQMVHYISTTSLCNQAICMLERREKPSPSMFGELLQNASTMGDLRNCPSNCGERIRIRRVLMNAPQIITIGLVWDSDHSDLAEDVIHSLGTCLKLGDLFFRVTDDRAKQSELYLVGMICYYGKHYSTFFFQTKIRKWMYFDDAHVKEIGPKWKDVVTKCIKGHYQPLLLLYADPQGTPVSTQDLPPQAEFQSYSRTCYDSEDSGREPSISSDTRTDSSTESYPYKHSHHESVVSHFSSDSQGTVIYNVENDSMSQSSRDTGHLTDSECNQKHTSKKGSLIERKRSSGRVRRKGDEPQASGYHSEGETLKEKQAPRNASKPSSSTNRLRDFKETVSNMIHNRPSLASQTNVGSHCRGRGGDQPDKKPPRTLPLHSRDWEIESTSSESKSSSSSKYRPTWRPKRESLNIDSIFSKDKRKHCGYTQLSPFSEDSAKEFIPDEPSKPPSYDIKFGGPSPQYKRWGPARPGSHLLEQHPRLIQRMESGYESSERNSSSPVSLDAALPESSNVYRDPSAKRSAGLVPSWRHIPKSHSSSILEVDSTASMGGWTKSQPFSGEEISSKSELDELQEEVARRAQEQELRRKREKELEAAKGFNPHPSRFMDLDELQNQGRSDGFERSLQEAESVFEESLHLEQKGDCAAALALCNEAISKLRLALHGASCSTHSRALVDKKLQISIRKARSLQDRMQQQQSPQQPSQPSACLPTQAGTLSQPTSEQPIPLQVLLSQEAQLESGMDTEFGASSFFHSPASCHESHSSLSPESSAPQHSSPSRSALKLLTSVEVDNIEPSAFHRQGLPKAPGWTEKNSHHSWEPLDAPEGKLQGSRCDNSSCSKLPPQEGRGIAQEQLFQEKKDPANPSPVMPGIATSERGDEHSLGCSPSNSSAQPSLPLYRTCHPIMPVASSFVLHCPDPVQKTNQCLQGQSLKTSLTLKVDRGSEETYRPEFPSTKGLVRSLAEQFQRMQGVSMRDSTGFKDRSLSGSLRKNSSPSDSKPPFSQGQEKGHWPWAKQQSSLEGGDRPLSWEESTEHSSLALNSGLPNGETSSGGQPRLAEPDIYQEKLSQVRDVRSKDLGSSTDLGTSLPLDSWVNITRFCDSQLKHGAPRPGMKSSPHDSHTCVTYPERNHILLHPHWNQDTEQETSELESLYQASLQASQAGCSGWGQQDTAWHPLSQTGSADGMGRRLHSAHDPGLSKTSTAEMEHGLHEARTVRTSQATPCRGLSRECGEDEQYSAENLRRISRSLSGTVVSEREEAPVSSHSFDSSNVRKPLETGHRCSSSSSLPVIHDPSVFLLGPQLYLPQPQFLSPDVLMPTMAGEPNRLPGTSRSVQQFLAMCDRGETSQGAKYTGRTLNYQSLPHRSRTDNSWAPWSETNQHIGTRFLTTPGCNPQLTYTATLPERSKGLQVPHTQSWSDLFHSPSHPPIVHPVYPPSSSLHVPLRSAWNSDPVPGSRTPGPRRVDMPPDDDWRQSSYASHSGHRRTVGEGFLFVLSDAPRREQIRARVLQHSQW
How it was run: as §1

USP7 = USP7 (UniProt Q93009)
How it was run: as §1

USP8 = target: T5, USP8 (UniProt P40818)
T5 sequence (whole entry): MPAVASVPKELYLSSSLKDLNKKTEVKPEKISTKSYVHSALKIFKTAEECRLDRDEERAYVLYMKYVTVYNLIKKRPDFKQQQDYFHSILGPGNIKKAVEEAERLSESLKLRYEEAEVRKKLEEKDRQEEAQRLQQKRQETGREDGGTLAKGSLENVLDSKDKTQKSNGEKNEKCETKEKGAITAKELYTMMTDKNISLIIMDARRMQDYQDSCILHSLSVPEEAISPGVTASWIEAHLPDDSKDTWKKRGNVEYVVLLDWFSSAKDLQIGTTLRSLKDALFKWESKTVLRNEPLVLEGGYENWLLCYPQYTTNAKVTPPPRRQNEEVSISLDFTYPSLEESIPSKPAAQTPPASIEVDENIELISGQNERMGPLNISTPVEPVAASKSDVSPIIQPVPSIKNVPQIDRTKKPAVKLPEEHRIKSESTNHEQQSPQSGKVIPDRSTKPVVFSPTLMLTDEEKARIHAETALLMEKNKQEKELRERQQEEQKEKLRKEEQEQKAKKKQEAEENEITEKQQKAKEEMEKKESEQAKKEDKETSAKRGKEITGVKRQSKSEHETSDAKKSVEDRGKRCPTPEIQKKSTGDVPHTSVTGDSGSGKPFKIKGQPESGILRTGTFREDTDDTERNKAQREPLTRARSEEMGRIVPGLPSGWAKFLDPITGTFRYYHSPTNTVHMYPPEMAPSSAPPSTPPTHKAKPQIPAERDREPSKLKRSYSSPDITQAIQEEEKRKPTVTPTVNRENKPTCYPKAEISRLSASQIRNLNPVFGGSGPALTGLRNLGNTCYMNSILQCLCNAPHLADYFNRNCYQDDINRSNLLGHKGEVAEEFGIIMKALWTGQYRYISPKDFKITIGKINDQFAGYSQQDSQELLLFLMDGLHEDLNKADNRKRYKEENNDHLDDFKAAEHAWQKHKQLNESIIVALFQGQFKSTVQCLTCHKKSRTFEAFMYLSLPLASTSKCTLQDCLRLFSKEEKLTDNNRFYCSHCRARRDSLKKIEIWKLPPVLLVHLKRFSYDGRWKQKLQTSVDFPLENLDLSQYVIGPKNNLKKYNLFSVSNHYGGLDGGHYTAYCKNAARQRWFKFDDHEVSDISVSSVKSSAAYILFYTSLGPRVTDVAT
How it was run: as §1

USP9X = USP9X (UniProt Q93008)
USP9X, sequence (Q93008 whole entry): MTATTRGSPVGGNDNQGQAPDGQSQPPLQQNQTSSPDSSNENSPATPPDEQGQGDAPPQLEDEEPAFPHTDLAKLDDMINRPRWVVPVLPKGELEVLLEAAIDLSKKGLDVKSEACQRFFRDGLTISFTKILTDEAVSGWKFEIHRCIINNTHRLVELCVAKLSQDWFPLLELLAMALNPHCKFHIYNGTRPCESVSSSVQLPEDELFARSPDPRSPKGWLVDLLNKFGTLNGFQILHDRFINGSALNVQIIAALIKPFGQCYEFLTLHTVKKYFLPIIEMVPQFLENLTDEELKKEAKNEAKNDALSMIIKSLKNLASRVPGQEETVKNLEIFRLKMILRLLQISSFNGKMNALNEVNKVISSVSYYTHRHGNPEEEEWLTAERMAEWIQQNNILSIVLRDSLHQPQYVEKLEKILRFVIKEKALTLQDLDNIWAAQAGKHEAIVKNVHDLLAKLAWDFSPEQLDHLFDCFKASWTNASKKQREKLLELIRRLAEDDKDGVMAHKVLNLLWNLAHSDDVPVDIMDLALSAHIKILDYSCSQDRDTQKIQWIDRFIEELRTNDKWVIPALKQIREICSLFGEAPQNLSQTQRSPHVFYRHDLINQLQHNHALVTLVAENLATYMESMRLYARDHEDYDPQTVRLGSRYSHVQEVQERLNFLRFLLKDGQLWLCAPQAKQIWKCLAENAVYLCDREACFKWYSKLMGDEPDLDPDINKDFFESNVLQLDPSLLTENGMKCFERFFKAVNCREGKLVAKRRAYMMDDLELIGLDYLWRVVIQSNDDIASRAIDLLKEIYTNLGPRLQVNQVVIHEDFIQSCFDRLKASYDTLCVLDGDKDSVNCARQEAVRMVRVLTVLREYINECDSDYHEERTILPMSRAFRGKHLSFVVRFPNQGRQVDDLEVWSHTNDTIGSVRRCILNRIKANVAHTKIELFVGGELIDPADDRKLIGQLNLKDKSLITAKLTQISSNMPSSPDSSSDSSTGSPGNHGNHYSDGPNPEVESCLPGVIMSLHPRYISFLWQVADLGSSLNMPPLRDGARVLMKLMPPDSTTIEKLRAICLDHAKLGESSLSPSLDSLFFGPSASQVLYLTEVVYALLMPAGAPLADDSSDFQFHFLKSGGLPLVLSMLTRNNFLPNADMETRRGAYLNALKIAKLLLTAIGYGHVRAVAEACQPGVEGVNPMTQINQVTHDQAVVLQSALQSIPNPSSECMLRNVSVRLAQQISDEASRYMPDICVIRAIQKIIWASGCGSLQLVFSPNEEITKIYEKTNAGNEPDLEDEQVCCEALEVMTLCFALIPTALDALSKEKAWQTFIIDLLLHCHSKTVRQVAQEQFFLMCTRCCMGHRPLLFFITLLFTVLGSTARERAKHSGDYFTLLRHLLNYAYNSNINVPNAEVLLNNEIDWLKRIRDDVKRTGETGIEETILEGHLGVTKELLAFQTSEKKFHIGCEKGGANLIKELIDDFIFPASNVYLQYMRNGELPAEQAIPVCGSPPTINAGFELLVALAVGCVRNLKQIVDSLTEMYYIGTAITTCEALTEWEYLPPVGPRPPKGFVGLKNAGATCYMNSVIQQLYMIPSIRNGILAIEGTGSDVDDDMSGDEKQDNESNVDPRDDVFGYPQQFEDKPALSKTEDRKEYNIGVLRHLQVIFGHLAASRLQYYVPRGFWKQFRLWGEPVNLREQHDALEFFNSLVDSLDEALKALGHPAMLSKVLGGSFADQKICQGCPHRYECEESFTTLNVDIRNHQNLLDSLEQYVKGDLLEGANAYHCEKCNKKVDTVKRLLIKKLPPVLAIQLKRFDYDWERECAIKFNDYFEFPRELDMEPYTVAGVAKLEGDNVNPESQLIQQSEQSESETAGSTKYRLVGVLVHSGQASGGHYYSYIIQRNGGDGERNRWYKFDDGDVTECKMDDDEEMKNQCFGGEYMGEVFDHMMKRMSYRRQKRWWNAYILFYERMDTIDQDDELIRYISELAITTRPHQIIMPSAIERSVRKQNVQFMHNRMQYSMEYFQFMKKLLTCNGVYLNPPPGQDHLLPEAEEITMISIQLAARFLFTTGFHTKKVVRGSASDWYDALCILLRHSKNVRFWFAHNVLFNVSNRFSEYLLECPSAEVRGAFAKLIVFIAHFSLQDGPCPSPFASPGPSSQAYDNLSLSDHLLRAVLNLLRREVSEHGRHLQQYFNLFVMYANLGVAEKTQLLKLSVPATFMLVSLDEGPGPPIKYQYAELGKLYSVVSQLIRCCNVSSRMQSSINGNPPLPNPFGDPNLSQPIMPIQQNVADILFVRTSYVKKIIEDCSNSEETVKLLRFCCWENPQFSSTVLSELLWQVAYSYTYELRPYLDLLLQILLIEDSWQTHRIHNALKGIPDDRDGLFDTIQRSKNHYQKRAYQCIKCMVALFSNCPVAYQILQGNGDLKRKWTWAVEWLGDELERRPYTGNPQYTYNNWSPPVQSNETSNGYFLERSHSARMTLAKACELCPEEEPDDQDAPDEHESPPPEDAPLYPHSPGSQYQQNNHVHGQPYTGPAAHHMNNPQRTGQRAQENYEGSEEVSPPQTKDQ
How it was run: as §1

UniProt O00487 = target: UniProt O00487
UniProt O00487, sequence (O00487 whole entry): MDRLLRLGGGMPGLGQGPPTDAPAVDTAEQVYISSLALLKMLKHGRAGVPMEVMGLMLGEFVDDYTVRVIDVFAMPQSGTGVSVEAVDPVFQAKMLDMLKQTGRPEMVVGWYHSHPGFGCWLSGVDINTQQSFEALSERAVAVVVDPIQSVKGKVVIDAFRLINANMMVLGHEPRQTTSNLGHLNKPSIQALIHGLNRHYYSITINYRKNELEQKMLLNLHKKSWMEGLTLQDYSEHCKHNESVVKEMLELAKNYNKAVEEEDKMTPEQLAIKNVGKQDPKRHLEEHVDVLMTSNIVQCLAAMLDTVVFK
How it was run: as §1

Measured: log2 ratio of Biotin-Ahx-Ub-VS probe labelling

Cl.Cn1nc2c(c1CNC(=O)CCl)CCCC2
inactive: USP42 -0.241 | USP46 0.117 | USP47 0.0138 | USP48 -0.0889 | USP5 0.0696 | USP54 0.268 | USP7 -0.055 | USP8 -0.598 | USP9X -0.188 | UniProt O00487 0.0603
